Measurements from PubChem BioAssay (NCI).
The panel holds about 79,000 compounds, 15% with a hit somewhere; the sample as a whole holds those more often. No stated cut-off is given here; in the data, active means growth inhibition above about 70%; inactive means the rest.

How the values were obtained:
[1] = NCI Yeast Anticancer Drug Screen. Data for the rad50 strain (AID 155);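 further: 0% = growth of vehicle-only cultures of the same strain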; settings: S. cerevisiae rad50 strain growth inhibition; at 50.0 µM; stronger effect = higher value
How it was run: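 Relative growth inhibition (compound vs vehicle) was measured in yeast with a defined repair-gene alteration.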

[2] = NCI Yeast Anticancer Drug Screen. Data for the mec2-1 strain (AID 157); settings: S. cerevisiae mec2-1 strain, at 50.0 µM, stronger effect = higher value
How it was run: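 Each compound was tested on mec2-1 yeast, a strain altered in DNA damage repair or cell cycle control. Growth inhibition is reported relative to vehicle.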

[3] = NCI Yeast Anticancer Drug Screen. Data for the sgs1 mgt1 strain (AID 161);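 further: 0% = growth of cultures given vehicle only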; settings: S. cerevisiae sgs1 mgt1 strain, at 50.0 µM, stronger effect = higher value
How it was run: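 Inhibition of yeast growth, normalised to vehicle-treated controls, is reported for a strain bearing genetic alterations in DNA damage repair.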

[4] = NCI Yeast Anticancer Drug Screen. Data for the cln2 rad14 strain (AID 165);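 further: 0% = growth equal to vehicle treated cultures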; settings: S. cerevisiae cln2 rad14 strain, at 50.0 µM, stronger effect = higher value
How it was run: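 Test compounds were added to cln2 rad14 yeast cultures; inhibition of growth was then determined by comparison with vehicle treatment.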

[5] = NCI Yeast Anticancer Drug Screen. Data for the bub3 strain (AID 167); settings: S. cerevisiae bub3 mutant strain, at 50.0 µM, stronger effect = higher value
How it was run: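 Screening used yeast with an engineered genetic alteration affecting cell cycle control. Compound-exposed cultures were compared with vehicle cultures, and reduced growth was taken as inhibition.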

[6] = NCI Yeast Anticancer Drug Screen. Data for the mlh1 rad18 strain (AID 175); settings: S. cerevisiae mlh1 rad18 strain growth inhibition; at 50.0 µM; stronger effect = higher value
How it was run: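 Inhibition values reflect reduced growth of mutant yeast versus vehicle-treated controls following compound exposure; the mutations affect DNA damage repair.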

Measured: growth inhibition

CC12CCC(=O)OC1(C)OC(=O)CC2 (stereo unspecified)
inactive: [1] 10.4% | [2] 17.1% | [3] 2.85% | [4] -5.75% | [5] 7.7% | [6] -7.7%

CC(C)(CO)N=Cc1ccc(Cl)c(Cl)c1
inactive: [1] 2.35% | [2] -13.2% | [3] -16.5% | [4] -3.1% | [5] -11.5% | [6] -24.6%

CCOC(=O)/C(F)=C/c1cccc([N+](=O)[O-])c1
inactive: [1] 13.4% | [2] 8.8% | [3] -5.35% | [4] 10.1% | [5] 7.95% | [6] 19.8%

C/C=C/C=C/C=N\O
inactive: [1] 16.6% | [2] 3.1% | [3] -6.65% | [4] -2.8% | [5] -1.45% | [6] 6.8%

O=C(CCN1CCCCC1)C(O)(c1ccccc1)c1ccccc1
inactive: [1] 19.2% | [2] -2% | [3] 24.7% | [4] -6.05% | [5] -10.4% | [6] 14.2%

O=C1CC(c2ccc(Cl)cc2)NC(c2ccc(Cl)cc2)C1 (stereo unspecified)
inactive: [1] 13.6% | [2] 2.35% | [3] 8.55% | [4] 11.2% | [5] 6.4% | [6] 14.8%

CSc1ccccc1N.[Cl][Cu][Cl]
inactive: [1] 28.8% | [2] 19.4% | [3] -2% | [4] 14.8% | [5] 28.1% | [6] 28.4%

Cc1cccc(N2CCN(c3ccc4nonc4c3[N+](=O)[O-])CC2)c1
inactive: [1] -5.05% | [2] -4.4% | [3] -9.9% | [4] -13% | [5] -13.9% | [6] -15.3%

c1ccc2c3nnc(c2c1)SCCSCCCSCCS3
inactive: [1] -24.4% | [2] -31.4% | [3] -2.2% | [4] -5.25% | [5] 8.65% | [6] -30.4%

CCCCCCNC1=C(OC)C(=O)C(NCCCCCC)=C(OC)C1=O
inactive: [1] -7.4% | [2] 7.9% | [3] 2.1% | [4] -54.9% | [5] 8.5% | [6] -13.6%

CCC(C)C1SCC(=O)N1c1nncs1 (stereo unspecified)
inactive: [1] 10.6% | [2] 7.45% | [3] 6.55% | [4] -4.6% | [5] 4.9% | [6] 16.4%

CCN1C(=O)Nc2ccc(Cl)cc2C1(O)c1ccccc1 (stereo unspecified)
inactive: [1] 6.25% | [2] 12.6% | [3] 1.55% | [4] 10.8% | [5] -12.8% | [6] -6.35%

O=c1[nH]c2nc(Cl)nc(Cl)c2[nH]1
inactive: [1] 28.4% | [2] 5.55% | [3] 11.4% | [4] 12.1% | [5] 8.3% | [6] 45%

COc1cc(O)c2c(c1)Cc1cc(C)cc(O)c1C2=O
inactive: [1] 10.2% | [2] -1% | [3] 6.2% | [4] 22.5% | [5] 16.6% | [6] 1.65%

O=C1CCCCC1CN1CCCC1 (stereo unspecified)
inactive: [1] -10.4% | [2] -12% | [3] -33.6% | [4] 21.4% | [5] -42.5% | [6] -22.6%

O=C(O)CCC(NC(=O)c1ccc(Nc2nc3ccc(C(F)(F)F)cc3nc2-c2ccccc2)cc1)C(=O)O (stereo unspecified)
inactive: [1] -11.5% | [2] 11.9% | [3] 4.75% | [4] -8.75% | [5] 1.25% | [6] -0.05%

Nc1n[nH]c(CO)n1
inactive: [1] 7.3% | [2] 4.05% | [3] -6.6% | [4] 9.65% | [5] -14.8% | [6] -7.1%

O=[N+]([O-])c1ccc(N/N=C/CCCCO)c([N+](=O)[O-])c1
inactive: [1] 13.3% | [2] -4.65% | [3] -0.6% | [4] -30.6% | [5] 9.85% | [6] -5.8%

CC1CCC(CC(N)=O)C1(C)C (stereo unspecified)
inactive: [1] 11.8% | [2] -7.15% | [3] 2.75% | [4] -22.2% | [5] 2.85% | [6] 0.35%

COC(=O)C1=C2C3(O)CC4CC5C3CCC(C)N5C24C2CCC(O)C(OC)C2C1OC(=O)c1ccccc1 (stereo unspecified)
inactive: [1] -34.6% | [2] -38.3% | [3] -20.9% | [4] -1.85% | [5] -30.4% | [6] 4.35%

OCCNc1ncnc2[nH]ncc12
inactive: [1] 2.75% | [2] -6.1% | [3] -20.6% | [4] -21.8% | [5] -24.2% | [6] 5.55%
